The whole screen tested about 330,000 compounds, of which about 1,500 (0.45%) were called active. Another 6% or so got no clear call; they are omitted. For the sample, actives were picked, then their nearest neighbours and some compounds at random. Values without a mark were called inactive. The call rests on the fitted dose curve; tested in A549 cells.
Assay: qHTS for Stage-Specific Inhibitors of Vaccinia Orthopoxvirus: Venus Reporter Primary qHTS; further: nearly all actives have a fitted effect of over 30% in size
Conditions: Vaccinia virus Venus reporter expression, fluorescence; series mostly up to 36.5 µM; activity change, negative = inhibition: at the top concentration
In the case of Cc1cccc(C)c1NC(=O)CN1CCN(c2ccc(F)cc2)CC1, the “activity change, negative = inhibition” value is reported as 9.83%. In the case of CCOC(=O)[C@]12CCCC=C1N(CCC1=CCCCC1)C(=O)[C@H](CC(=O)N1CCCCC1)C2, the “activity change, negative = inhibition” value is reported as -21.2%. For O=S1(=O)CC(N2CCN(Cc3ccccc3F)CC2)CN1Cc1cn(Cc2cccc(C(F)(F)F)c2)nn1 (stereo not drawn), the “activity change, negative = inhibition” value was -5.88%. For COc1ccc(OC)c(NC(=O)c2sc3nc(C)cc(C)c3c2N)c1, the “activity change, negative = inhibition” value was -20.7%. With CCCc1nc2sc3c(c2c(=O)n1NC(=O)CCCl)CCCC3 the Potency was 7.94 µM (active). In the case of OCC(O)C(O)C(O)C(O)C=Nc1ccc(/C=C/c2ccnc3ccccc23)cc1 (stereo not drawn), the “activity change, negative = inhibition” value is reported as 2.54%. With COc1ccc(C(=O)C(OP(=O)(OC)OC)c2ccccc2OC)cc1 (stereo not drawn) the “activity change, negative = inhibition” value was -6.83%. In the case of COC(=O)[C@]12CCCCC=C1N(Cc1ccco1)C(=O)[C@H](CC(=O)NCC1CCCCC1)C2, the “activity change, negative = inhibition” value is reported as -1.07%. With CCOc1cc(C=NNC(=O)CCCC(=O)NN=Cc2ccc(O)c(OCC)c2)ccc1O the “activity change, negative = inhibition” value was 4.08%. For CCOCCC(=O)Nc1ccc2c(c1)c(=O)n(C)n2-c1ccc2ccccc2c1, the “activity change, negative = inhibition” value was -25.4%. In the case of Cc1ccc(-c2nc(=N)sn2Cc2ccccc2)cc1, the “activity change, negative = inhibition” value is reported as -10.9%. For O=C(c1cnn2c1NC(=C1CC1)C=C2C(F)F)N1CCc2ccccc2C1, the “activity change, negative = inhibition” value was -21.9%. For CCCCCNC(=O)Cc1ccc(OC)cc1, the “activity change, negative = inhibition” value was -18.1%. In the case of Cc1[nH]n(-c2cccc(Cl)c2)c(=O)c1-c1ccc(Cl)cc1, the Potency is reported as 28.2 µM (active). For COc1ccc(OC)c(NC(=O)C2(C)CCN2C(=O)Cc2ccccc2)c1 (stereo not drawn), the “activity change, negative = inhibition” value was -2.79%. For CCCNC(=O)C1(C)CCN1C(=O)Cc1ccc(-c2ccccc2)cc1 (stereo not drawn), the “activity change, negative = inhibition” value was -8.6%. With c1cncc(CNCCc2c[nH]c3ccccc23)c1 the “activity change, negative = inhibition” value was -2.23%. For Cc1ccc(NC(=O)Nc2cccc(C(F)(F)F)c2)nc1, the “activity change, negative = inhibition” value was -3.51%. For COc1ccc(C(C(=O)Nc2c(C)cccc2C)N2CCN(c3ccc(C)cc3)CC2)cc1 (stereo not drawn), the “activity change, negative = inhibition” value was -3.04%. For CC(C)CNc1ncnc2c1cnn2Cc1ccc(Cl)cc1, the “activity change, negative = inhibition” value was -9.44%. In the case of CCOc1ccc(-c2cc(C(=O)N/N=C/c3ccc(O)cc3)c3ccccc3n2)cc1, the “activity change, negative = inhibition” value is reported as 0%. For S=C(NCc1cccnc1)Nc1ccc(Cl)cc1Cl, the “activity change, negative = inhibition” value was -2.92%. For COc1cc(C#Cc2ccc3cc(CCCO)oc(=O)c3c2)cc(OC)c1, the “activity change, negative = inhibition” value was -27.7%. For COC(=O)[C@@]12C[C@@H](CC(=O)N3CCCCC3)C(=O)N(Cc3ccc4c(c3)OCO4)C1=CCC(C)(C)C2, the “activity change, negative = inhibition” value was -19.4%. With COc1ccccc1Cc1c(-c2ccc(Cl)cc2)nc2c3ccccc3ccn12 the “activity change, negative = inhibition” value was -4.99%. In the case of CN1CC[C@H](c2c(O)cc(O)c3c(=O)cc(-c4ccccc4Cl)oc23)[C@H](O)C1, the Potency is reported as 0.0794 µM (active). For Cc1cc(Br)cn2c(Cc3ccccc3C(F)(F)F)c(C3CCCCC3)nc12, the “activity change, negative = inhibition” value was -2.66%. For O=C(CCC(=O)N/N=C/c1ccc(Br)o1)N/N=C/c1ccc(Br)o1, the “activity change, negative = inhibition” value was -3.51%. For CCOC(=O)N(C)c1c(CC)nc2c(OCc3ccccc3C(=O)OC)cccn12, the “activity change, negative = inhibition” value was -5.36%. With CC(C)n1cnc2c(Nc3cccc(Cl)c3)nc(N(CCO)CCCO)nc21 the Potency was 11.2 µM (active). For COc1ccc(CC(=O)Nc2ccc(C(=O)NC(C)(C)C)cc2)cc1, the “activity change, negative = inhibition” value was -5.09%. In the case of CCC(C(=O)NCc1ccccc1)n1c(Cc2cc(F)cc(F)c2)nc2ccccc21 (stereo not drawn), the “activity change, negative = inhibition” value is reported as -13.7%. In the case of CCC(C)(O)C(=O)OC1C(=O)OC2CC3C(C)=CC(=O)C(O)C3(C)C3C4(O)OCC23C1C(C)C4O (stereo not drawn), the Potency is reported as 0.316 µM (active). For CCCCC(CCCC)c1ccc(C=Nc2ccc(/C=C/c3ccnc4ccccc34)cc2)cc1, the Potency was “inactive”. With COc1cc(OC)c(/C=C/c2ccnc3ccccc23)c(OC)c1 the “activity change, negative = inhibition” value was -21.1%. For COc1ccc(S(=O)(=O)NCCc2c[nH]c3ccccc23)cc1OC, the “activity change, negative = inhibition” value was 1.43%. For Cc1cccc(N2CCN(c3ccc(NC(=O)/C=C\C(=O)O)cc3)CC2)c1, the “activity change, negative = inhibition” value was -0.657%. For Cc1ccc(C)c(S(=O)(=O)N2CCN(c3ncnc4sccc34)CC2)c1, the Potency was 2.51 µM (active). In the case of COc1ccc(C(O)C(O)(C(=O)OC(C)C)c2ccc(C)cc2)cc1 (stereo not drawn), the “activity change, negative = inhibition” value is reported as -12.4%. In the case of O=C(Cc1ccc2c(c1)CCCC2)Nc1ccccc1Cl, the “activity change, negative = inhibition” value is reported as -2.79%. In the case of COc1ccc(OC)c(Cc2nnc(CCC(=O)NC3CCCC3)o2)c1, the “activity change, negative = inhibition” value is reported as -24.9%. For COc1cccc(/C=C2\SC(=S)N(CCCC(=O)N3CCOCC3)C2=O)c1, the Potency was 12.6 µM (active). For O=C(NCc1cccnc1)c1cc(C2CCCN(C(=O)C3CCCCC3)C2)on1 (stereo not drawn), the “activity change, negative = inhibition” value was 1.16%.

Reference: PubChem BioAssay AID720580 (National Center for Advancing Translational Sciences (NCATS), 2013)
On the % scale 0 is the no-effect control and ±100 the full control effect; potency means the concentration at half of the fitted maximal effect.
